Assay results reported in article PMC5540273 (PLoS ONE, 2017).

Assays:
Conditions in all cases: concentration: 1 μM, replicates: in singlicate; n = 1
PRKD3 = system: PRKD3
PRKG1 = system: PRKG1
PRKG2 = system: PRKG2
PRKR = system: T1, PRKR
T1 construct: gene EIF2AK2

PRKX = system: PRKX
PRP4 = system: PRP4
PYK2 = system: T2, PYK2
T2 construct: gene PTK2B

QSK = system: QSK
RAF1 = system: RAF1
RET = system: RET
RIOK1 = system: RIOK1
RIOK2 = system: RIOK2
RIOK3 = system: RIOK3
RIPK1 = system: RIPK1
RIPK2 = system: RIPK2
RIPK4 = system: RIPK4
RIPK5 = system: RIPK5
ROCK1 = system: ROCK1
ROCK2 = system: ROCK2
ROS1 = system: ROS1
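Note: KINOMEscan kinase panel screen.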

Compound	%Inh (PRKD3) [%]	%Inh (PRKG1) [%]	%Inh (PRKG2) [%]	%Inh (PRKR) [%]	%Inh (PRKX) [%]	%Inh (PRP4) [%]	%Inh (PYK2) [%]	%Inh (QSK) [%]	%Inh (RAF1) [%]	%Inh (RET) [%]	%Inh (RIOK1) [%]	%Inh (RIOK2) [%]	%Inh (RIOK3) [%]	%Inh (RIPK1) [%]	%Inh (RIPK2) [%]	%Inh (RIPK4) [%]	%Inh (RIPK5) [%]	%Inh (ROCK1) [%]	%Inh (ROCK2) [%]	%Inh (ROS1) [%]
COc1ccc(Nc2nccc(NCCNC(=O)c3cc4ccccc4s3)n2)cc1 [GSK1379896]	0	0	0	0	16	17	0	2	9	25	19	0	0	0	12	0	7	13	28	9
CNC(=O)c1ccccc1Nc1nc(Nc2ccc(N3CCOCC3)cc2)ncc1Cl.Cl [GSK1576028]	81	74	88	72	17	77	99.7	18	0	100	100	90.7	100	36	35	79	80	53	37	90.9
CSc1cccc2c(-c3ccncn3)c(-c3ccc(F)cc3)nn12 [GW514786]	100	17	0	0	16	19	0	14	4	29	45	0	21	0	43	0	19	13	19	0
Fc1ccc(-c2ncn(C3CCNCC3)c2-c2ccnc(Oc3ccc(-c4ccccc4)cc3)n2)cc1 [SB-245391]	0	6	26	25	0	0	80	7	0	3	7	0	5	0	70	34	33	0	7	0
Cc1ccc(C)c(NC(=O)NC2CCN(c3ccnc(Nc4ccc(F)cc4)n3)C2)c1 (centres unmarked) [GSK1379720]	0	0	0	0	4	51	19	13	14	0	23	0	0	0	0	6	0	0	29	0
C[C@@H]1CC[C@@H](C(=O)Nc2ccccc2)CN1c1cc(-c2ccc3c(N)n[nH]c3c2)nc(N)n1 [GSK2286062]	0	0	0	2	5	13	3	3	2	6	48	52	20	31	0	0	0	14	35	14
COc1cccc(-c2ccc3c(NC(=O)C4CC4)n[nH]c3n2)c1 [SB-710903]	0	0	0	0	0	70	6	0	12	6	38	0	0	99.5	15	27	1	38	49	0
Cc1cccc(Nc2nc(N[C@H]3CCNC3)ncc2C(N)=O)c1.Cl [GSK2197149]	75	0	0	22	38	23	49	14	0	30	99.8	28	89	0	0	90.7	1	67	45	32
COc1cccc(C(=O)Nc2cccc(Oc3ccc4nc(NC(=O)C5CC5)cn4n3)c2)c1	15	0	21	0	2	0	9	0	96.8	100	55	0	39	20	50	0	0	0	0	0
CCc1ccc(-c2ccc3c(c2)-c2c(cnn2C)S(=O)(=O)N3C)cc1	0	0	0	6	16	10	0	0	19	5	0	12	0	0	0	9	26	0	0	3
